Drawing on PubChem BioAssay AID488975 (Johns Hopkins Ion Channel Center, 2010), this text covers B-score for 96 compounds.

In all, about 310,000 compounds went through this assay and about 2,600 (0.84%) were called active.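 How the source made its calls: active means B-score over 3 SD under the library average, and starting fluorescence ratio not unusually high; inactive means the rest.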 This excerpt belongs to a sample that is enriched for actives.

This assay deals with High affinity choline transporter 1 (Homo sapiens) (UniProt Q9GZV3). As to the kind of experiment: inhibits the human high affinity choline transporter (AID 488975).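 On B-score: choline stimulus applied at its EC90 after an EC20 pre-addition; B-score computed on integrated fluorescence ratio after choline addition.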 The following applies: CHT-expressing cells, membrane potential dye, choline response, at 10 µM; stronger effect = lower value.
Chain of High affinity choline transporter 1 (Homo sapiens) (Q9GZV3 whole entry, looked up): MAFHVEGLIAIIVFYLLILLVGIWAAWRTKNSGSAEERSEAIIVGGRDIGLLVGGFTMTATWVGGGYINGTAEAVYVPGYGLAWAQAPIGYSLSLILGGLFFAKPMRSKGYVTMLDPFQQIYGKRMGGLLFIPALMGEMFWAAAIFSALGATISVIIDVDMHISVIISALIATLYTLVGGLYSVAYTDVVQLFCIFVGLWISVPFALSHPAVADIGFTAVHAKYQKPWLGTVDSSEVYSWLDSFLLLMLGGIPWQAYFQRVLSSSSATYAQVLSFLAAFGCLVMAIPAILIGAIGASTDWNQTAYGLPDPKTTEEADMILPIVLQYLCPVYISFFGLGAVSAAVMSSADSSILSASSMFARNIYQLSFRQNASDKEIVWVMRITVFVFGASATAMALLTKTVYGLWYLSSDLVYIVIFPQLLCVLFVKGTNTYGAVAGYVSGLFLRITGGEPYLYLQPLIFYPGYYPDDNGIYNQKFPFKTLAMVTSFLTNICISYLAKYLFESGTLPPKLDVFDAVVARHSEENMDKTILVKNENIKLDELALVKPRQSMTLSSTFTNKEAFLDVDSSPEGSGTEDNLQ
With `COc1ccc(OCCC(=O)c2ccc(OC)cc2)cc1`, the B-score result was “inactive”. As for `CC(=O)Nc1nc2c(s1)C(=O)NCC(C)(C)C2`, the figure is -5.07 (active); as for `COc1cc(OC)cc(C(=O)NCCCn2ccnc2)c1`, “inactive”. On to `Cc1ccc(-c2csc(NC(=O)C3=COCCO3)n2)cc1C`, for which the B-score entry was “inactive”. As to `Cc1ccc(N(Cc2ccc(C(=O)Nc3ccccc3C(=O)NCc3ccco3)cc2)S(C)(=O)=O)cc1C`, the B-score entry is “inactive”.

Take `CCOC(=O)N1CCN(C(=O)C2CCN(c3ncnc4c3sc3cccc(F)c34)CC2)CC1`: the B-score was -5.37 (active). As for `CCOC(=O)N1CCN(C(=O)c2ccc(S(=O)(=O)Nc3cccc(C(F)(F)F)c3)cc2)CC1`, the entry is “inactive”. For `N=c1n(Cc2ccc(Cl)cc2)c2ccccc2n1CC(O)c1ccco1` (stereo unspecified), the B-score is -5.25 (active). With `CC(C)n1cnc2c(Nc3cccc(Cl)c3)nc(N(CCO)CCCO)nc21`, the B-score was -7.57 (active). In the case of `CSc1nnc(NC(=O)c2nc(S(=O)(=O)Cc3ccc(C)cc3)ncc2Cl)s1` it was “inactive”.

With `COc1ccccc1CNC(=O)CCn1c(=O)sc2ccccc21`, the B-score result is “inactive”. In the case of `COCCn1c(CN(Cc2ccccc2)Cc2ccccc2)nc2c1c(=O)n(C)c(=O)n2C` it was “inactive”; in that of `CCCCOc1ccc(Cl)cc1CSc1nncn1N`, -4.96 (active); in that of `O=C(CCCCCN1C(=O)c2cccc3cccc(c23)C1=O)NCc1ccco1`, “inactive”. In the case of `O=C(CN1CCOCC1)Nc1cccc([N+](=O)[O-])c1` it was “inactive”; in that of `CCC1(c2ccccc2)NC(=O)N(CC(=O)c2ccc3c(c2)OCO3)C1=O` (stereo unspecified), “inactive”; in that of `COc1cc(C(=O)N2CCN(C/C=C/c3ccccc3)CC2)cc(OC)c1C`, “inactive”. As for `O=S(=O)(c1cccc(-c2nnc(SC(F)F)n2-c2ccccc2)c1)N1CCCCC1`, the figure is -6.54 (active).

Take `COc1cc(C(=O)NCC(=O)N2CC=C(c3ccccc3)CC2)cc(OC)c1OC`: the B-score entry was “inactive”. In the case of `CCCn1c(=S)[nH]c2ccc(C(F)(F)F)cc21` it was “inactive”; in that of `COc1ccc(N2C(=O)CNC2=S)cc1`, -7.99 (active); in that of `CC(C)Oc1ccc(S(=O)(=O)N2CCOCC2)cc1NC(=O)C1CSC2(C)CCC(=O)N12` (stereo unspecified), “inactive”. As for `O=C(O)c1ccc(S(=O)(=O)N2CCC(Cc3ccccc3)CC2)cc1`, the entry is “inactive”; as for `O=C(Nc1ccc(C(=O)N2CCOCC2)cc1)Nc1cccc(C(F)(F)F)c1`, “inactive”; as for `CC1CCN(CCCNC(=O)CN2C(=O)CSc3ccc(S(=O)(=O)N4CCCCC4)cc32)CC1`, -5.37 (active). As for `C/C(=N\NC(=O)c1cccc(N2CCCC2=O)c1)c1ccc(N)cc1`, the entry is “inactive”; as for `CN(CC(=O)NCc1cccnc1)S(=O)(=O)c1cc(Cl)ccc1Cl`, “inactive”. As for `O=[N+]([O-])c1ccccc1Nc1ccc(O)cc1`, the B-score is -5.48 (active). In the case of `O=C(Cc1ccc(S(=O)(=O)N2CCOCC2)s1)N1CCN(c2ccc(C(F)(F)F)cc2[N+](=O)[O-])CC1` it was “inactive”. In the case of `COc1ccccc1NC(=O)C(C)OC(=O)c1ccc(-n2cnnn2)cc1` (stereo unspecified) it was “inactive”.

In the case of `COc1ccc(N2CCN(S(=O)(=O)c3cc4c5c(c3)C(C)C(=O)N5CCC4)CC2)cc1` (stereo unspecified), the B-score entry was “inactive”. As for `CCOC(=O)c1cc2occc2n1CC(=O)N1CCN(C(=O)c2ccco2)CC1`, the B-score result was “inactive”. In the case of `Cc1ccc(S(=O)(=O)N2CCCCC2)cc1C(=O)N(C)CC(=O)Nc1cccc(F)c1` it was “inactive”. As for `CS(=O)(=O)N1CCN(c2ccc(C(=O)NC3C4CC5CC(C4)CC3C5)cc2[N+](=O)[O-])CC1` (stereo unspecified), the entry is “inactive”; as for `COc1cc2ccccc2cc1C(=O)Nc1ccc(S(=O)(=O)Nc2cc(C)on2)cc1`, -5.68 (active); as for `CC(=O)CC(CC(=O)NC1CCCCC1)c1ccccc1` (stereo unspecified), “inactive”. In the case of `CCOc1ccc(/C=C2\SC(=S)N(NC(=O)c3ccncc3)C2=O)cc1OC` it was -5.15 (active); in that of `Cc1sc2nc(CSCC(=O)NC3CCCCC3)[nH]c(=O)c2c1C`, “inactive”; in that of `O=C(Cc1c[nH]c2ccccc12)OCCOC(=O)Cc1c[nH]c2ccccc12`, “inactive”.

Consider `CC(OC(=O)c1ccc(S(=O)(=O)N2CCOCC2)cc1)c1ccccc1` (stereo unspecified), for which the B-score result is “inactive”.

Regarding `O=C(N/N=C/c1cc(Br)c(O)c([N+](=O)[O-])c1)C(O)(c1ccccc1)c1ccccc1`, the B-score result is “inactive”. `CCOC(=O)c1c(C)nc2c(c1C)c(=O)oc1ccccc12`: the B-score result was “inactive”.

`CCCn1c(C)cc(-c2csc(NC(=O)CCc3nc4ccccc4c(=O)[nH]3)n2)c1C`: the B-score entry is “inactive”. Consider `CC(C)Cn1c(CN(Cc2ccccc2)Cc2ccccc2)nc2c1c(=O)n(C)c(=O)n2C`, for which the B-score result was “inactive”. As to `CCc1ccccc1N1CN(Cc2ccco2)CNC1=S`, the B-score was -5.54 (active). As for `O=C1N[C@@H](Cc2ccccc2)C(=O)N2[C@H]1C[C@]1(Br)c3ccccc3N(S(=O)(=O)c3ccccc3)[C@H]21`, the entry is “inactive”; as for `CN(CC(=O)NCc1ccc(Cl)cc1)S(=O)(=O)c1cccs1`, “inactive”. As for `Cc1ccc(C(=O)C(C)OC(=O)Cc2n[nH]c(=O)c3ccccc23)cc1C` (stereo unspecified), the entry is “inactive”; as for `O=C(NCCCn1ccnc1)c1ccccc1F`, “inactive”; as for `COc1cc(N)c(Cl)cc1C(=O)OCC(=O)c1ccc2c(c1)NC(=O)CO2`, “inactive”. Consider `CS(=O)(=O)N(CC(=O)N1CCN(c2cccc(Cl)c2)CC1)c1ccccc1`, for which the B-score entry is “inactive”. As for `COc1ccc(C(=O)N[C@H](C(=O)NCc2ccccc2)C(C)C)cc1`, the entry is “inactive”; as for `CCCCCCSc1ccc([C@@H]2[C@@H]3C(=O)N(CC)C(=O)[C@@H]3[C@]3(C(=O)OC)CCCCN23)cc1OC`, “inactive”.

On to `O=C(CCCN1C(=O)CSc2ncccc21)N1CCN(c2cccc(C(F)(F)F)c2)CC1`, for which the B-score is -9.61 (active).

On to `O=C(NCc1ccccn1)Nc1ccc(F)cc1`, for which the B-score result was “inactive”. In the case of `O=[N+]([O-])c1cc(Cl)cc(/C=N/NC(=S)Nc2cc(S(=O)(=O)N3CCOCC3)ccc2Cl)c1O` it was -11.3 (active); in that of `CCc1noc(C)c1C(=O)Oc1ccc(N(C)S(=O)(=O)c2ccc(C)c(C)c2)cc1`, “inactive”. Take `O=C(NCCCn1ccnc1)Nc1ccc(Cl)cc1Cl`: the B-score result is “inactive”. On to `CCOC(=O)C1C(c2ccc(Cl)cc2)NC(=S)NC1(O)C(F)(F)F` (stereo unspecified), for which the B-score result is “inactive”.

In the case of `CCN(CC(=O)Nc1cccc(S(=O)(=O)N2CCCCC2)c1)Cc1ccccc1`, the B-score entry is “inactive”. In the case of `O=C(Nc1nonc1-c1ccc(Cl)cc1)c1ccco1` it was -5.55 (active); in that of `Cc1csc(=O)n1CC(=O)OCC(=O)N(CC(C)C)c1c(N)n(Cc2ccccc2)c(=O)[nH]c1=O`, “inactive”; in that of `CCN(CC)c1ccc(S(=O)(=O)N2CCCCC2)cc1NC(=O)C1=COCCO1`, “inactive”. Take `O=C(NC1CCCCC1)c1ccc(-c2ccc(Cl)cc2)o1`: the B-score result is “inactive”. In the case of `Cc1nc2ccccc2c(=O)n1-c1ccc(NS(=O)(=O)c2ccc(F)cc2F)cc1` it was “inactive”; in that of `Cc1ccc(S(=O)(=O)NCCC(=O)OCC(=O)N(C)c2ccccc2)cc1`, “inactive”; in that of `O=C(Cc1ccc(S(=O)(=O)N2CCOCC2)s1)NCCOc1ccccc1F`, “inactive”. In the case of `COc1ccc([C@@H]2[C@@H]3C(=O)N(C(C)(C)C)C(=O)[C@@H]3[C@]3(Cc4ccccc4)C(=O)N(c4cccc(Br)c4)C(=O)N23)cc1` it was “inactive”; in that of `COc1ccc(C(=O)NNC(=S)NC(=O)c2ccccc2)cc1`, -5.26 (active).

With `CC(C)CCn1c(CN(C)Cc2ccccc2)nc2c1c(=O)n(C)c(=O)n2C`, the B-score is -5.25 (active).

Regarding `Cc1ccc2nc(Nc3ccccc3O)nc(-c3ccccc3)c2c1`, the B-score entry was “inactive”. As for `C/C(=N\Nc1nc2ccccc2[nH]1)c1cccs1`, the figure is -6.15 (active). In the case of `Cc1sc2ncnc(N3CCC(C(=O)Nc4nc5ccc(Cl)cc5s4)CC3)c2c1C` it was “inactive”; in that of `O=C(O)c1ccc(N/N=C/c2cn(-c3ccccc3)nc2-c2cccs2)cc1`, -5.81 (active).

For `COc1ccc(/C=C2\SC(=S)N(CCCC(=O)NC3CCCC3)C2=O)cc1OC`, the B-score result is “inactive”. On to `CC(NC(=O)c1ccccc1F)c1cccc2ccccc12` (stereo unspecified), for which the B-score result is “inactive”. In the case of `CCOC(=O)[C@H]1[C@H]2COc3ccc(Cl)cc3[C@@H]2N2C(=O)c3cc(C)ccc3NC(=O)[C@@]12C` it was “inactive”; in that of `CN(Cc1ccccc1)CC(O)COc1ccc(CNCc2cc3ccccc3s2)cc1` (stereo unspecified), -5.57 (active). As for `O=C(NNC(=S)NCc1ccco1)C(c1ccccc1)c1ccccc1`, the entry is “inactive”; as for `CC(C)(C)c1ccc(C(=O)CSc2ncn[nH]2)cc1`, -5 (active). In the case of `Cc1occc1C(=O)N/N=C/c1ccc(-c2cccc([N+](=O)[O-])c2)o1` it was “inactive”; in that of `CCCC[C@@H]1CN=C(N)N1CCc1cccc(F)c1`, “inactive”.

For `COc1ccccc1OCCCCCCN1CCN(C)CC1`, the B-score entry is “inactive”. In the case of `CC1CCCCN1CCCNC(=O)Cn1ncc2c([nH]c3ccccc32)c1=O` (stereo unspecified) it was “inactive”; in that of `Cc1cc(C)c(S(=O)(=O)n2cc(C(C)C(N)C(=O)O)c3ccccc32)c(C)c1` (stereo unspecified), “inactive”; in that of `CC(=O)N1CCN(C(=O)c2cc(-c3ccc(C)o3)nc3ccccc23)CC1`, “inactive”. As for `CCN(CC(=O)Nc1c(F)cccc1F)C(=O)c1ccc(-c2ccccc2)cc1`, the entry is “inactive”. In the case of `Cc1cc(OC(C)C(=O)Nc2ccc(S(=O)(=O)Nc3onc(C)c3C)cc2)cc(C)c1Cl` (stereo unspecified) it was -4.96 (active); in that of `CC(C)c1ccc(S(=O)(=O)N2CCN(C(=O)CN3C(=O)NC(C)(c4ccccc4)C3=O)CC2)cc1` (stereo unspecified), “inactive”; in that of `CN(C)c1ccc(C2N(C)C(=O)c3ccccc3N2C)cc1` (stereo unspecified), “inactive”. `CCOC(=O)N1CCN(S(=O)(=O)c2ccc(OC)cc2)CC1`: the B-score result is “inactive”. In the case of `O=C(O)c1ccc(/C=C2\SC(=S)N(NC(=O)c3ccc(Br)cc3)C2=O)cc1` it was -5.15 (active); in that of `Cc1ccc(NS(=O)(=O)c2ccc(F)cc2)nc1`, “inactive”; in that of `COc1ccc(-c2cc(C(=O)N/N=C/c3cccnc3)c3ccccc3n2)c(OC)c1`, “inactive”.

On to `O=C(NCc1ccccn1)Nc1ccc(Cl)cc1`, for which the B-score result is “inactive”. As for `Cc1ccc2nc(SCC(=O)Nc3cccc4ccccc34)nc(=O)n2c1`, the entry is “inactive”.
